# Biological target: CCDC102B
# Experiment: pooled miR-30 sensor sort-seq; sequence = guide strand
# Details: shRNA
# Further: reference of the scale not given here.
row,Sequence,sensor-assay potency score (higher = more potent)
1,TTCAGCTCGAACTTTACTCCAT,0.199
2,ATCAACACCATCTAGATTGGGC,0.0383
3,TTGTTGAATAAATCAACACCAT,-0.659
4,TTCACCTGGATCTTCAGCCTTC,0.0425
5,TAATCTATTTTTCTTATCCAAA,-1.3
6,TTTGTTAATACAACCTGCCATC,-1.01
7,TAACATTAGCTTCTAATGCCTC,-0.718
8,TTATTCTGAGTTGTCTTCCTTC,0.72
9,TTAACTCACAAATCACTCTGTC,0.63
10,TTTGTGACATCTTGAAATCAGG,-1.26
11,TTGATGATTGTTGCATCTGGAA,-0.905

# Biological target: CCDC105
# Experiment: as above
# Details: shRNA
row,Sequence,sensor-assay potency score (higher = more potent)
1,TTTTTCCATATCTCTCTCCATT,-1.2
2,TTTGCCATTTCTACCAAGGTGT,-0.502
3,TTCGCTGAGCCTGTGGTCGGTG,-0.476
4,TTTTCTGACCCTGTGTGCGTGG,-0.545
5,TTGAGTAGGACCTCTGATTTTT,-1.1
6,TAATCTTTCCTTCAGCTCCAAG,-0.875
7,TTGGACTCGACCAACAACCGCT,-0.0723
8,TATCTGCAGCTGTTGCTCCCGG,-0.913
9,TATATTTCGTACACCGGAGGAT,0.16
10,TTCAGCTCCAAGGTCTCGCTCG,-0.194
11,TTAATCTTTCCTTCAGCTCCAA,0.0783
12,TTGCGCACTTCGCTGAGCCTGT,-0.764

# Biological target: CCDC111
# Experiment: as above
# Details: shRNA
row,Sequence,sensor-assay potency score (higher = more potent)
1,TAAACCAGTAATTCTTCTGGGA,0.0581
2,TTGTCGATGAAATAGTCTCCAG,-1.27
3,TAAAAGCTTGAGCTTGTCGATG,-0.777
4,TTTGATGATTTATATAGCCGAA,-0.728
5,TTTTATTGAAAGAAAATCCTTG,0.279
6,TATTTCTTGTATAAACTCCGAG,-0.0493
7,TTGTAAACTCTTCTTCCTCTTT,-0.271
8,TATAGTAAAACCAAAATTCAGC,-0.935

# Biological target: CCDC124
# Experiment: as above
# Details: shRNA
row,Sequence,sensor-assay potency score (higher = more potent)
1,TTGAGCAGCTGTTTCAGCTGCG,0.469
2,TTGAGCTTGGAGTCCTCCTCCT,-0.0303
3,TTTCAGCTGCGACAGCCGCATG,-1.52
4,TGACGTGTTTGTCGTCGTCCTT,-0.925
5,TCGTCGTCCTTCCAGTAGGCAT,-1.51
6,TAGGCGCTGCGTCTCCTTCTTA,-1.03
7,TCTGCTTCTTGGCATCAGCGGC,-1.05
8,TTCTCTTGTTTGAGCCGCGGCA,-0.945
9,TTGTCGTCGTCCTTCCAGTAGG,-1.14
